Screening data deposited in PubChem BioAssay by National Center for Advancing Translational Sciences (NCATS).
Tau fluor cs: counter-screen for tau fibril formation inhibitors. AID 1463. tau K18 P301L Alexa594 fluorescence, heparin fibrillization. 280,000 tested, 0.93% active. Potency, µM (series often up to 57.7 µM), for inactives: at the top dose activity change, negative = decrease; note: potency is the fitted concentration of half-maximal effect; nearly all actives have a fitted effect of over 55% in size
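Human K18 P301L tau (15 uM unlabeled plus 0.24 uM Alexa 594-labeled, final) in 100 mM sodium acetate pH 7 was mixed with compound and 20 uM heparin and incubated 6 hr at 37 C.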
Tau fibril FP: inhibitors of human tau fibril formation; K18 P301L tau heparin fibrillization, Alexa594 FP, 6 h; Potency, µM (top dose mostly 57.7 µM), inactives show at the highest dose activity, negative = inhibition, actives largely listed as inhibitors; 280,000 tested, 0.39% active; note: potency is the fitted concentration of half-maximal effect; nearly all actives have a fitted effect of over 55% in size
Target sequence (P10636 561-689 P618L limits assumed): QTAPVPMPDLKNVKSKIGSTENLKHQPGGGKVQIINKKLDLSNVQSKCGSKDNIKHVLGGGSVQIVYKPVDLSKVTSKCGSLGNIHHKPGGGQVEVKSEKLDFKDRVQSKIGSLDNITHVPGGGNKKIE
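Human tau K18 […] P301L fragment, 15 uM unlabeled plus 0.24 uM Alexa 594-labeled tau (final), with compound and 20 uM heparin in 100 mM sodium acetate pH 7; 6 hr at 37 C, then Alexa 594 FP read.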
PNC assembly inh: inhibitors of perinucleolar compartment assembly | activity change (PNC), negative = inhibition, % at 10 µM | PC3M PTB-GFP, PNC prevalence imaging, 16 h; hits give low values | 140,000 tested, 3.1% active | AID 2417;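 active = readout at or below -70, meaning at least 70% loss of cells showing the perinucleolar compartment, a nuclear body marking cancer cells; inconclusive = readout between -30 and a set limit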;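 note: plate controls were DMSO wells for no effect and camptothecin positive control wells for full effect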
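PC3M cells stably expressing PTB-GFP, 750–1000 cells/well, treated 16 h at 37 °C with compound (23 nl of library stock), in duplicate. After paraformaldehyde fixation and Hoechst stain, imaged at 20x; PNC prevalence scored by image analysis.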
Tau fibril ThT: blocks human tau fibril formation measured by thioflavin T | P10636 | recombinant tau K18 P301L, heparin-induced fibrillization, ThT fluorescence | 270,000 tested, 2.1% active | Potency, µM (doses to about 57.4 µM), without a hit: at the top dose activity, negative = inhibition, most hits filed as inhibitors; note: potency is the fitted concentration of half-maximal effect; nearly all actives have a fitted effect of over 55% in size
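Using a mix of unlabeled (15 uM) and Alexa 594-labeled (0.24 uM) tau K18 P301L, heparin-triggered fibrillization over 6 hr at 37 C was scored by ThT fluorescence.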
NPSR antag: antagonists of human neuropeptide S receptor cAMP signaling; Q6W5P4; CHO-NPSR cells, cAMP TR-FRET, antagonist mode; Potency, µM (highest dose often 38.3 µM), inactives show at the top dose activity change, negative = inhibition, hits mostly inhibitors; 220,000 tested, 1% active; AID 1461; note: potency is the fitted concentration of half-maximal effect; nearly all actives have a fitted effect of over 50% in size
Target sequence (Q6W5P4 whole entry, looked up): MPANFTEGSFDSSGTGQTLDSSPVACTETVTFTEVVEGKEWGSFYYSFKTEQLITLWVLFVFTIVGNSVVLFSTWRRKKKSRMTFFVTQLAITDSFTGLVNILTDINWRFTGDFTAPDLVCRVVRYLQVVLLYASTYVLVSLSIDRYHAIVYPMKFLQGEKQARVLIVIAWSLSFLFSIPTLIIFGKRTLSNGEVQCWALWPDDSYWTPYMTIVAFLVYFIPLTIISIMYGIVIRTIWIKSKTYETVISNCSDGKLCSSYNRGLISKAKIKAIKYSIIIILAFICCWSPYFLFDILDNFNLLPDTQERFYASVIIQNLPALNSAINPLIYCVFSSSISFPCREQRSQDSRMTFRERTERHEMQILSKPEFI
JMJD2E inh: JMJD2E (human) inhibition; B2RXH2; JMJD2E catalytic domain, FDH-coupled NADH fluorescence (FDH is formaldehyde dehydrogenase); Potency, µM (titrated, usually from 57.1 µM), inactives show at the top dose activity change, negative = inhibition, usual class: inhibitors; 230,000 tested, 1.6% active; AID 2147; active = well fitted inhibition curve with a large enough effect, not every such curve was filed as active; inconclusive = small, poorly fitted or top-dose-only effect, or another doubt; inactive = no such curve, though single readings can be large or run the other way;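 note: potency is the fitted concentration of half-maximal effect; 0% = wells with enzyme and -100% = buffer wells without enzyme; nearly all actives have a fitted effect of over 50% in size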
* marks the source's active call; other numbers are inactive results; [ ] = dose if it differs, or a comment. The list is not random: actives were taken first. Their share in the collection is about 5.1%. Unless noted, calls come from the whole dose curve; as a rule, active = well fitted curve in the direction sought with a large enough effect; inconclusive = small, poorly fitted or top-dose-only effect, or another doubt; inactive = no such curve, though single readings can be large; an effect the other way counts as inactive or inconclusive. Unless noted, % is set by controls: 0 for no effect and ±100 for the full control effect.

How did Oc1ccc(Nc2ccnc3cc(Cl)ccc23)cc1 do in these assays?
Tau fluor cs: -24%; Tau fibril FP: -6%; Tau fibril ThT: inconclusive; NPSR antag: 0%[7.67 µM]; JMJD2E inh: -9%

What do the screens show for `CC(C)c1cc(Nc2cccc(O)c2)cc(C(C)C)c1O`?
Tau fluor cs: inconclusive; Tau fibril FP: inconclusive; PNC assembly inh: 17; Tau fibril ThT: 32µM*; NPSR antag: -9%[46.1 µM]; JMJD2E inh: 0%

What do the screens show for `Cc1ccc(NC(=O)NCCN2C(=O)C3C4C=CC(C4)C3C2=O)cc1` (centres undefined)?
Tau fluor cs: -16%; Tau fibril FP: 1%; PNC assembly inh: -2; Tau fibril ThT: -8%; NPSR antag: -9%[46.1 µM]; JMJD2E inh: 4%

Results for O=C(/C=C/c1ccc(O)c(O)c1)O[C@H](Cc1ccc(O)c(O)c1)C(=O)O ?
Tau fluor cs: 14µM*[quencher]; Tau fibril FP: inconclusive; Tau fibril ThT: 13µM*; NPSR antag: 17%; JMJD2E inh: inconclusive

What do the screens show for `COc1ccc(-c2nc(-c3ccccc3)c(-c3cc([N+](=O)[O-])ccc3C)[nH]2)cc1OC`?
Tau fluor cs: inconclusive; Tau fibril FP: inconclusive; PNC assembly inh: -10; Tau fibril ThT: inconclusive; NPSR antag: 7.9µM*; JMJD2E inh: -3%

What do the screens show for `Cc1cc(C)nc(-n2nc(C)c3c2NC(=O)CC3c2cc(F)ccc2F)n1` (centres undefined)?
Tau fluor cs: -1%; Tau fibril FP: 6%; Tau fibril ThT: -2%

How did Cn1nc(-c2ccccc2F)c2cc(C(=O)Nc3ccc4c(c3)OCCO4)sc21 do in these assays?
Tau fluor cs: 7.9µM*[quencher]; Tau fibril FP: inconclusive; PNC assembly inh: -18; Tau fibril ThT: inconclusive; NPSR antag: inconclusive; JMJD2E inh: -27%

Results for CCOCCCNC(=O)c1ccc2c(c1)NC(=O)C(CS(=O)(=O)Cc1ccc(F)cc1Cl)N2 (centres undefined) ?
Tau fluor cs: -2%; Tau fibril FP: inconclusive; Tau fibril ThT: inconclusive

Results for C=C(C)COc1ccc(-c2[nH]ncc2Oc2ccccc2OC)c(O)c1 ?
Tau fluor cs: 14µM*[quencher]; Tau fibril FP: inconclusive; PNC assembly inh: inconclusive; Tau fibril ThT: inconclusive; NPSR antag: inconclusive; JMJD2E inh: inconclusive

Results for CC1CCN(S(=O)(=O)c2ccc(NC(=O)CN3CCOCC3)cc2)CC1 ?
Tau fluor cs: -3%; Tau fibril FP: 2%; PNC assembly inh: 16; Tau fibril ThT: -1%; NPSR antag: -1%[46.1 µM]; JMJD2E inh: -3%

How did O=C(O)COc1ccc(/C=C/c2ccc3cccc([N+](=O)[O-])c3n2)cc1 do in these assays?
Tau fluor cs: -16%; Tau fibril FP: 10%; PNC assembly inh: 22; Tau fibril ThT: 7.9µM*; NPSR antag: -10%; JMJD2E inh: -7%

How did c1ccc2nc3c(nc2c1)sc1nc2ccccc2n13 do in these assays?
Tau fluor cs: 4%; Tau fibril FP: 0%; PNC assembly inh: -14; Tau fibril ThT: 5%; NPSR antag: 5%[46.1 µM]; JMJD2E inh: inconclusive

How did CCN(CC)c1nc(N)c2c(N)nc3c(c2c1C#N)CC(c1ccccc1)O3 (centres undefined) do in these assays?
Tau fluor cs: 32µM*[quencher]; Tau fibril FP: 12%; PNC assembly inh: 20; Tau fibril ThT: inconclusive; NPSR antag: inconclusive; JMJD2E inh: inconclusive

Results for Cc1ccc(Nc2c(-c3cccs3)nc3nc(C)cc(C)n23)cc1 ?
Tau fluor cs: -27%; Tau fibril FP: 4%; Tau fibril ThT: -20%

Results for CC(=O)C1C(=O)c2c(cccc2[N+](=O)[O-])C1=Nc1ccc(S(N)(=O)=O)cc1 (centres undefined) ?
Tau fluor cs: inconclusive; Tau fibril FP: inconclusive; Tau fibril ThT: 13µM*; NPSR antag: 28%; JMJD2E inh: -9%
